# Experimental data from article PMC11006913.
# Positions count from the first letter of the chain named.
# Columns and labels:
# Test in all cases: PBM; 200 nM protein, PBS
# Details in all cases: dsDNA, one strand shown
# VENTX [1] = biological target: T1, VENTX (Homo sapiens, UniProt O95231 78-163, R121Q)
# T1 sequence: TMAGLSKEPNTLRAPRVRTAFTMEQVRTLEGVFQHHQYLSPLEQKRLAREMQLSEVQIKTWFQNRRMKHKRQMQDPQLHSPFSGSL
# SIX6 [2] = biological target: T2, SIX6 (Homo sapiens, UniProt O95475 114-200, L167I)
# T2 sequence: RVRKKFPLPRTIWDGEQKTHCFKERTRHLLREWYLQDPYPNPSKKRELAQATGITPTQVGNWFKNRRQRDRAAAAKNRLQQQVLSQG
# VENTX [3] = biological target: T3, VENTX (Homo sapiens, UniProt O95231 78-163)
# T3 sequence: T1 sequence with Q44R
# SIX6 [4] = biological target: T4, SIX6 (Homo sapiens, UniProt O95475 114-200, L143V)
# T4 sequence: T2 sequence with L30V, I54L
# SIX6 [5] = biological target: T5, SIX6 (Homo sapiens, UniProt O95475 114-200, H141N)
# T5 sequence: T2 sequence with H28N, I54L
# SIX6 [6] = biological target: T6, SIX6 (Homo sapiens, UniProt O95475 114-200, T165P)
# T6 sequence: T2 sequence with T52P, I54L
# VENTX [7] = biological target: T7, VENTX (Homo sapiens, UniProt O95231 78-163, Y115F)
# T7 sequence: T1 sequence with Y38F, Q44R
# SIX6 [8] = biological target: T8, SIX6 (Homo sapiens, UniProt O95475 114-200, L167M)
# T8 sequence: T2 sequence with I54M
# SIX6 [9] = biological target: T9, SIX6 (Homo sapiens, UniProt O95475 114-200, L143M)
# T9 sequence: T2 sequence with L30M, I54L
# SIX6 [10] = biological target: T10, SIX6 (Homo sapiens, UniProt O95475 114-200, L143I)
# T10 sequence: T2 sequence with L30I, I54L
# SIX6 [11] = biological target: T11, SIX6 (Homo sapiens, UniProt O95475 114-200, T165G)
# T11 sequence: T2 sequence with T52G, I54L
# SIX6 [12] = biological target: T12, SIX6 (Homo sapiens, UniProt O95475 114-200, T139Q)
# T12 sequence: T2 sequence with T26Q, I54L
# SIX6 [13] = biological target: T13, SIX6 (Homo sapiens, UniProt O95475 114-200, T165A)
# T13 sequence: T2 sequence with T52A, I54L
# SIX6 [14] = biological target: T14, SIX6 (Homo sapiens, UniProt O95475 114-200, L167V)
# T14 sequence: T2 sequence with I54V
# SIX6 [15] = biological target: T15, SIX6 (Homo sapiens, UniProt O95475 114-200)
# T15 sequence: T2 sequence with I54L
# VAX1 [16] = biological target: VAX1 (Homo sapiens, UniProt Q5SQQ9 86-172)
# Sequence of VAX1 (Homo sapiens, UniProt Q5SQQ9 86-172) (Q5SQQ9 86-172): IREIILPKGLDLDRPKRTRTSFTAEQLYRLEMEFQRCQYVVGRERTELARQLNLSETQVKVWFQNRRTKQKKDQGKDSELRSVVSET
# SIX6 [17] = biological target: T16, SIX6 (Homo sapiens, UniProt O95475 114-200, T165I)
# T16 sequence: T2 sequence with T52I, I54L
# VAX1 [18] = biological target: VAX1 (Homo sapiens, UniProt Q5SQQ9 86-172, T142I)
# Sequence of VAX1 (Homo sapiens, UniProt Q5SQQ9 86-172, T142I) (Q5SQQ9 86-172 T142I): as the sequence (Q5SQQ9 86-172) above, with T57I counted along it
# VAX1 [19] = biological target: VAX1 (Homo sapiens, UniProt Q5SQQ9 86-172, K157R)
# Sequence of VAX1 (Homo sapiens, UniProt Q5SQQ9 86-172, K157R) (Q5SQQ9 86-172 K157R): as the sequence (Q5SQQ9 86-172) above, with K72R counted along it
# HOXB9 [20] = biological target: HOXB9 (Homo sapiens, UniProt P17482 171-250, T197M)
# Sequence of HOXB9 (Homo sapiens, UniProt P17482 171-250, T197M) (P17482 171-250 T197M): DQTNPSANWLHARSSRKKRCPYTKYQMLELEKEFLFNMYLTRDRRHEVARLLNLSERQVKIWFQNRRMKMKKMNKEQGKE
# HOXC9 [21] = biological target: HOXC9 (Homo sapiens, UniProt P31274 178-260, K195R)
# Sequence of HOXC9 (Homo sapiens, UniProt P31274 178-260, K195R) (P31274 178-260 K195R): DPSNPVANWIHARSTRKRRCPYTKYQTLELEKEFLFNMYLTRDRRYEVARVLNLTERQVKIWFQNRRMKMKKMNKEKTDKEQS
# HOXB9 [22] = biological target: HOXB9 (Homo sapiens, UniProt P17482 171-250)
# Sequence of HOXB9 (Homo sapiens, UniProt P17482 171-250) (P17482 171-250): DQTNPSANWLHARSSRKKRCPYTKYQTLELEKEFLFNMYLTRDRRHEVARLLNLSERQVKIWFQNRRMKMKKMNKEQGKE
# HOXC9 [23] = biological target: HOXC9 (Homo sapiens, UniProt P31274 178-260)
# Sequence of HOXC9 (Homo sapiens, UniProt P31274 178-260) (P31274 178-260): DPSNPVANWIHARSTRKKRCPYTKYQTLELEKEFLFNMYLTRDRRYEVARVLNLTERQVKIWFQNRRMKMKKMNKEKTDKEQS
# ALX3 [24] = biological target: ALX3 (Homo sapiens, UniProt O95076 139-225, N203Q)
# Sequence of ALX3 (Homo sapiens, UniProt O95076 139-225, N203Q) (O95076 139-225 N203Q): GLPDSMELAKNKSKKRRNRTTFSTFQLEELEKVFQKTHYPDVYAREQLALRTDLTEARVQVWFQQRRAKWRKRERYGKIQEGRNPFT
# HOXC9 [25] = biological target: HOXC9 (Homo sapiens, UniProt P31274 178-260, R193K)
# Sequence of HOXC9 (Homo sapiens, UniProt P31274 178-260, R193K) (P31274 178-260 R193K): as the sequence (P31274 178-260) above, with R16K counted along it
# ALX3 [26] = biological target: ALX3 (Homo sapiens, UniProt O95076 139-225)
# Sequence of ALX3 (Homo sapiens, UniProt O95076 139-225) (O95076 139-225): as the sequence (O95076 139-225 N203Q) above, with Q65N counted along it
# ALX3 [27] = biological target: ALX3 (Homo sapiens, UniProt O95076 139-225, L168Q)
# Sequence of ALX3 (Homo sapiens, UniProt O95076 139-225, L168Q) (O95076 139-225 L168Q): as the sequence (O95076 139-225 N203Q) above, with L30Q, Q65N counted along it
# HOXB9 [28] = biological target: HOXB9 (Homo sapiens, UniProt P17482 171-250, R186Q)
# Sequence of HOXB9 (Homo sapiens, UniProt P17482 171-250, R186Q) (P17482 171-250 R186Q): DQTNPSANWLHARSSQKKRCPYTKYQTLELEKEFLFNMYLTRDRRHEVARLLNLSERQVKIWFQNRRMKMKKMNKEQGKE
# HOXC9 [29] = biological target: HOXC9 (Homo sapiens, UniProt P31274 178-260, R222W)
# Sequence of HOXC9 (Homo sapiens, UniProt P31274 178-260, R222W) (P31274 178-260 R222W): as the sequence (P31274 178-260) above, with R45W counted along it
# ALX3 [30] = biological target: ALX3 (Homo sapiens, UniProt O95076 139-225, L168V)
# Sequence of ALX3 (Homo sapiens, UniProt O95076 139-225, L168V) (O95076 139-225 L168V): as the sequence (O95076 139-225 N203Q) above, with L30V, Q65N counted along it
# ALX3 [31] = biological target: ALX3 (Homo sapiens, UniProt O95076 139-225, N203S)
# Sequence of ALX3 (Homo sapiens, UniProt O95076 139-225, N203S) (O95076 139-225 N203S): as the sequence (O95076 139-225 N203Q) above, with Q65S counted along it
sequence,measurement,setting,value
CAAGGCCC,binding signal,VENTX [1],"7.94 upbm affinity estimate (log intensity, higher = more binding, comparable within an allelic series)"
same,binding signal,SIX6 [2],"8.9 upbm affinity estimate (log intensity, higher = more binding, comparable within an allelic series)"
same,binding signal,VENTX [3],"7.78 upbm affinity estimate (log intensity, higher = more binding, comparable within an allelic series)"
same,binding signal,SIX6 [4],"8.85 upbm affinity estimate (log intensity, higher = more binding, comparable within an allelic series)"
same,binding signal,SIX6 [5],"8.89 upbm affinity estimate (log intensity, higher = more binding, comparable within an allelic series)"
same,binding signal,SIX6 [6],"8.97 upbm affinity estimate (log intensity, higher = more binding, comparable within an allelic series)"
same,binding signal,VENTX [7],"7.82 upbm affinity estimate (log intensity, higher = more binding, comparable within an allelic series)"
same,binding signal,SIX6 [8],"8.85 upbm affinity estimate (log intensity, higher = more binding, comparable within an allelic series)"
same,binding signal,SIX6 [9],"8.93 upbm affinity estimate (log intensity, higher = more binding, comparable within an allelic series)"
same,binding signal,SIX6 [10],"8.82 upbm affinity estimate (log intensity, higher = more binding, comparable within an allelic series)"
same,binding signal,SIX6 [11],"8.95 upbm affinity estimate (log intensity, higher = more binding, comparable within an allelic series)"
same,binding signal,SIX6 [12],"8.93 upbm affinity estimate (log intensity, higher = more binding, comparable within an allelic series)"
same,binding signal,SIX6 [13],"8.92 upbm affinity estimate (log intensity, higher = more binding, comparable within an allelic series)"
same,binding signal,SIX6 [14],"8.98 upbm affinity estimate (log intensity, higher = more binding, comparable within an allelic series)"
same,binding signal,SIX6 [15],"8.89 upbm affinity estimate (log intensity, higher = more binding, comparable within an allelic series)"
same,binding signal,VAX1 [16],"7.02 upbm affinity estimate (log intensity, higher = more binding, comparable within an allelic series)"
same,binding signal,SIX6 [17],"8.88 upbm affinity estimate (log intensity, higher = more binding, comparable within an allelic series)"
same,binding signal,VAX1 [18],"7.07 upbm affinity estimate (log intensity, higher = more binding, comparable within an allelic series)"
same,binding signal,VAX1 [19],"6.96 upbm affinity estimate (log intensity, higher = more binding, comparable within an allelic series)"
CGAGCGAC,binding signal,VENTX [1],"8.03 upbm affinity estimate (log intensity, higher = more binding, comparable within an allelic series)"
same,binding signal,HOXB9 [20],"8.47 upbm affinity estimate (log intensity, higher = more binding, comparable within an allelic series)"
same,binding signal,HOXC9 [21],"9.58 upbm affinity estimate (log intensity, higher = more binding, comparable within an allelic series)"
same,binding signal,VENTX [3],"7.84 upbm affinity estimate (log intensity, higher = more binding, comparable within an allelic series)"
same,binding signal,VENTX [7],"8.14 upbm affinity estimate (log intensity, higher = more binding, comparable within an allelic series)"
same,binding signal,HOXB9 [22],"8.38 upbm affinity estimate (log intensity, higher = more binding, comparable within an allelic series)"
same,binding signal,HOXC9 [23],"9.72 upbm affinity estimate (log intensity, higher = more binding, comparable within an allelic series)"
same,binding signal,ALX3 [24],"7.8 upbm affinity estimate (log intensity, higher = more binding, comparable within an allelic series)"
same,binding signal,HOXC9 [25],"9.67 upbm affinity estimate (log intensity, higher = more binding, comparable within an allelic series)"
same,binding signal,ALX3 [26],"7.63 upbm affinity estimate (log intensity, higher = more binding, comparable within an allelic series)"
same,binding signal,VAX1 [16],"7.11 upbm affinity estimate (log intensity, higher = more binding, comparable within an allelic series)"
same,binding signal,ALX3 [27],"7.78 upbm affinity estimate (log intensity, higher = more binding, comparable within an allelic series)"
same,binding signal,HOXB9 [28],"8.41 upbm affinity estimate (log intensity, higher = more binding, comparable within an allelic series)"
same,binding signal,HOXC9 [29],"9.73 upbm affinity estimate (log intensity, higher = more binding, comparable within an allelic series)"
same,binding signal,ALX3 [30],"7.74 upbm affinity estimate (log intensity, higher = more binding, comparable within an allelic series)"
same,binding signal,VAX1 [18],"7.15 upbm affinity estimate (log intensity, higher = more binding, comparable within an allelic series)"
same,binding signal,ALX3 [31],"7.82 upbm affinity estimate (log intensity, higher = more binding, comparable within an allelic series)"
same,binding signal,VAX1 [19],"7.05 upbm affinity estimate (log intensity, higher = more binding, comparable within an allelic series)"
GGCACCAC,binding signal,VENTX [1],"8.11 upbm affinity estimate (log intensity, higher = more binding, comparable within an allelic series)"
same,binding signal,HOXC9 [21],"9.65 upbm affinity estimate (log intensity, higher = more binding, comparable within an allelic series)"
same,binding signal,VENTX [3],"8.1 upbm affinity estimate (log intensity, higher = more binding, comparable within an allelic series)"
same,binding signal,VENTX [7],"8.09 upbm affinity estimate (log intensity, higher = more binding, comparable within an allelic series)"
same,binding signal,HOXC9 [23],"9.66 upbm affinity estimate (log intensity, higher = more binding, comparable within an allelic series)"
same,binding signal,HOXC9 [25],"9.65 upbm affinity estimate (log intensity, higher = more binding, comparable within an allelic series)"
same,binding signal,HOXC9 [29],"9.76 upbm affinity estimate (log intensity, higher = more binding, comparable within an allelic series)"
